# In PubChem BioAssay:
# Tested on: PRMT1 (protein arginine N-methyltransferase 1)
# Assay: PRMT1 binders on small-molecule microarrays, primary screen, biochemical, small-molecule microarray, 635 nm fluorescence (AID 1088);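 note: binding of Prmt1 protein to compounds spotted on small-molecule microarray slides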
# Conditions: small-molecule microarray binding, higher = more signal
row,SMILES,composite z-score
1,CCOC(=O)NN=C1C[C@@H](O)[C@@H](O)[C@@H]2[C@@H]3C(=O)N([C@@H](C)c4ccccc4)C(=O)[C@@H]3CC[C@@H]12,1.46
2,COC(=O)[C@@H]1CC[C@H](C)[C@@H](c2ccc(C)cc2)N1C(=O)c1ccc(C=NO[C@@H](C)c2cn([C@H](CO)Cc3ccccc3)nn2)cc1,1.44
3,O=C1CCCC=C1C(O)CCOC(c1ccccc1)(c1ccccc1)c1ccccc1 (stereo unspecified),-0.758
4,COC(=O)CC=C[C@@H](C)[C@@H]1C=C[C@H](O)[C@@H](CO)O1,-0.266
5,C[C@@H](ON=C1[C@H]2CCn3c(=O)n(-c4ccccc4)c(=O)n3[C@H]2[C@H](O)[C@@H]2O[C@H]12)c1cn([C@@H]2COC[C@H]2O)nn1,0.556
6,CO[C@@H]1COC(=O)[C@H](CCSC)NC(=O)CC=C[C@@H](C)COC(=O)CCC[C@H]1C,1.55
7,COc1cccc([C@@H]2Oc3ccc(OC)cc3C(=O)[C@H]2O)c1,0.597
8,C=CC1=C[C@H](O)[C@@H]2O[C@@H]2C12OCCCO2,-0.12
9,CCOC(=O)NN=C1C[C@@H](O)[C@@H](O)[C@@H]2[C@@H]3C(=O)N(Cc4ccccc4)C(=O)[C@@H]3CC[C@H]12,-0.278
10,COC(=O)[C@@H]1CC[C@H](C)[C@@H](c2ccc(C)cc2)N1C(=O)c1ccc(C=NO[C@H](C)c2cn([C@H](CO)Cc3ccccc3)nn2)cc1,1.04
11,COc1cc(O)c(C(=O)C=Cc2ccc3c(c2)OCO3)c(OC)c1,-0.825
12,CCOC(=O)[C@H](CC(C)C)NC(=O)CCC1CC(OC(=O)NCc2cccc3ccccc23)CC2(CCCC(COC(=O)NCC3CCCCC3)O2)O1 (stereo partly specified),1.47
13,Cc1cc2c(c(=O)o1)[C@@H](O)[C@H]1O[C@H]1C2=O,0.798
14,Cc1ccc(S(=O)(=O)NC(CCc2ccccc2)CC(=O)C(C)(C)C)cc1 (stereo unspecified),1.09
15,C[C@@H](c1ccccc1)N1C(=O)[C@H]2[C@H]3[C@H](O)[C@H](O)CC(=NO[C@@H]4O[C@H](CO)[C@@H](O)[C@H](O)[C@H]4O)[C@@H]3CC[C@H]2C1=O,0.0967
16,CCN1C(=O)[C@@H]2[C@H]3C(=CC[C@@H]2C1=O)C1(OCCCO1)[C@H]1O[C@H]1[C@H]3O,1.44
17,CCOC(=O)[C@H](CC(C)C)NC(=O)CCC1CC(OC(=O)NCc2cccc3ccccc23)CC2(CCCC(COC(=O)NCCCN3CCCC3=O)O2)O1 (stereo partly specified),1.4
18,CC(=O)OC[C@H]1OC(ON=CC[C@@H]2C=C[C@H](OC(C)=O)[C@@H](COC(C)=O)O2)[C@H](OC(C)=O)[C@@H](OC(C)=O)[C@@H]1OC(C)=O (stereo partly specified),1.4

row,SMILES,composite z-score
1,COc1ccc(O[C@@H]2[C@H](O)CO[C@@H]2C=Cc2ccccc2)cc1,0.123
2,O=C1[C@H]2[C@H]3[C@H](O)[C@H](O)CC(=NOC[C@@H](O)COCc4ccco4)[C@H]3CC[C@H]2C(=O)N1C[C@@H]1CCCO1,0.629
3,CC(C)=CCCC(C)=CCON=C1C[C@@H](O)[C@@H](O)[C@@H]2[C@@H]3C(=O)N(C(C)(C)C)C(=O)[C@@H]3CC[C@@H]12,-0.305
4,C#CCCCON=C1C[C@@H](O)[C@@H](O)[C@@H]2[C@@H]3C(=O)N(CCC(=O)OCC)C(=O)[C@@H]3CC[C@H]12,1.48
5,C[C@H]1CC[C@H]2C(=O)O[C@H](COc3ccc(C(C)(C)C)cc3)CN2[C@@H]1c1ccc(Br)cc1,0.27
6,CC(C)=CCCC(C)=CCON=C1C[C@@H](O)[C@@H](O)[C@@H]2[C@@H]3C(=O)N(c4cccc(Oc5ccccc5)c4)C(=O)[C@@H]3CC[C@@H]12,0.355
7,COc1ccc(O[C@H]2C=C[C@@H](c3ccccc3)O[C@@H]2COC(=O)CCC(C)=NOC(C)CN2CCCc3nc(C)c(C)cc32)cc1 (stereo partly specified),1.35
8,COC(=O)[C@H](C)NC(=O)CCC1CC(OC(=O)NCc2cccc3ccccc23)CC2(CCCC(COC(=O)NCC(c3ccccc3)c3ccccc3)O2)O1 (stereo partly specified),1.48
9,C=COC[C@@H]1CN2[C@@H](CC[C@@H](C)[C@@H]2c2ccc(Br)cc2)C(=O)O1,0.217
10,CCOC(=O)[C@H](CC(C)C)NC(=O)CCC1CC(OC(=O)NCc2cccc3ccccc23)CC2(CCCC(COC(=O)NCCC(C)C)O2)O1 (stereo partly specified),0.554
11,CCOC(=O)[C@H](Cc1ccccc1)NC(=O)CCC1CC(OC(=O)NCCc2ccc(F)cc2)CC2(CCCC(COC(=O)NCCc3ccccc3OC)O2)O1 (stereo partly specified),1.4
12,CO[C@H](C1CCCCC1)[C@H](C)C=CCC(=O)OCCCc1ccccc1,-0.53
13,O=C1C[C@@H](O)[C@@H](O)[C@@H]2[C@@H]3C(=O)N(Cc4ccccc4)C(=O)[C@@H]3CC[C@@H]12,0.187
14,CCN1C(=O)[C@H]2[C@H]3[C@H](O)[C@H](O)CC(=NOCC(C)C)[C@@H]3CC[C@H]2C1=O,1.55
15,COC(=O)CC=C[C@@H](C)[C@@H](C=NOC[C@H]1O[C@H](c2ccccc2)C=C[C@@H]1Oc1ccc(OC)cc1)OC,-0.356
16,CC(CCN1CCc2nc(-c3ccccc3)c(-c3ccccc3)cc2C1)=NOC[C@@H](O)[C@H]1O[C@@H]2OC(C)(C)O[C@@H]2[C@H]1O,1.53
17,O=C(NN=C1C[C@@H](O)[C@@H](O)[C@@H]2[C@@H]3C(=O)N(C4CCCCC4)C(=O)[C@@H]3CC[C@@H]12)OCc1ccccc1,-0.492
18,COc1ccc(O[C@H]2C=C[C@@H](c3ccccc3)O[C@@H]2CON=C(C)CCC(=O)OC[C@H]2O[C@H](c3ccccc3)C=C[C@@H]2Oc2ccc(OC)cc2)cc1,-2.44
